Screening data from PubChem BioAssay.
In the library only some 19% were active in any assay of this set; here they are far more common.
TDP1 inh: blocks human tyrosyl-DNA phosphodiesterase 1; 350,000 tested, 0.28% active; Potency, µM (highest dose often 130 µM), without a hit: top-dose activity change, negative = inhibition, actives largely listed as inhibitors; AID 485290; recombinant TDP1, AlphaScreen DNA substrate cleavage; note: potency is the fitted concentration of half-maximal effect; % is set by controls: 0 for no effect and ±100 for the full control effect; nearly all actives have a fitted effect of over 40% in size
Target sequence (Q9NUW8 whole entry, looked up): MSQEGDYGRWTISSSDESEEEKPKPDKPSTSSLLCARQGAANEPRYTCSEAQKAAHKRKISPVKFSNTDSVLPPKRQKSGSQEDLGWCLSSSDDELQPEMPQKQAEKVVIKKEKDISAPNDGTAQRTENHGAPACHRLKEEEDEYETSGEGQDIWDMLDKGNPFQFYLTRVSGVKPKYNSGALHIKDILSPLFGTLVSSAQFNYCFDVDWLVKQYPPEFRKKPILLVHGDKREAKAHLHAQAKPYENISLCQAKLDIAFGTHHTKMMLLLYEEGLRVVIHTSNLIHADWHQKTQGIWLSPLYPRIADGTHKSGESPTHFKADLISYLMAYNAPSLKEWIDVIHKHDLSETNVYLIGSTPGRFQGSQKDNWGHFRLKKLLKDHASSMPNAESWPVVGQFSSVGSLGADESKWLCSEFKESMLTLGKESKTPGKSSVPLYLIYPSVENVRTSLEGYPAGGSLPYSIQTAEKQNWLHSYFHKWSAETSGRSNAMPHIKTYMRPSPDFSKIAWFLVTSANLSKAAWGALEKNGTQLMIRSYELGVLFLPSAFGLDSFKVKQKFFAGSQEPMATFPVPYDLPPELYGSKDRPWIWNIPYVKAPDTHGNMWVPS
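Here, a 5' biotin and 3' phosphotyrosine-FITC DNA oligonucleotide reports Tdp1 activity: intact substrate bridges AlphaScreen beads, while cleavage leaves a 3' phosphate and drops signal. All incubations at room temperature.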
HepG2 tox: HepG2 cytotoxicity, counter-screen for TGF-b inhibitors | HepG2 CAGA-GFP viability, ATP luminescence, 18 h | Potency, µM (highest dose often 46.1 µM), for inactives: at the top dose activity change, negative = cytotoxicity, most hits filed as cytotoxic | 410,000 tested, 0.76% active; note: potency is the fitted concentration of half-maximal effect
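CellTiter-Glo luminescence gave cytotoxicity after 18 hours at 37 degrees C. The cells were HepG2 CAGA-GFP in 1% FBS DMEM, stimulated with 500 pg/mL TGF-beta after compound addition. %Activity was normalised to no-cell wells (complete cell-killing) and DMSO (no toxicity), and curves were fitted and classified.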
IL1B secr inh: blocks inflammasome-driven IL-1 beta release | THP-1 LPS/ATP IL-1B secretion, AlphaLISA, 16 h; active compounds read low | activity change, % at 57.5 µM | 360,000 tested, 4.7% active | AID 743279; in the data active = activity change below about -50%; inconclusive = mostly about -30% to -49%; note: % is set by controls: 0 for no effect and ±100 for the full control effect
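Secreted IL-1B measured by AlphaLISA bead assay after 16 h compound exposure of THP-1 cells; compounds (final up to 57.5 uM) added 1 h before LPS (250 ng/mL) and ATP (1.25 mM) stimulation; lower signal means less secretion.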
TGFb SMAD3 inh: TGF-b pathway inhibition. HepG2 CAGA-GFP TGF-b/SMAD3 reporter, GFP fluorescence, 18 h; TGF-beta stimulated, 500 pg/mL final. Potency, µM (highest dose often 46.1 µM), for inactives: top-dose activity, negative = inhibition, hits mostly inhibitors. 410,000 tested, 1.2% active. AID 588855; note: potency is the fitted concentration of half-maximal effect; % is set by controls: 0 for no effect and ±100 for the full control effect; nearly all actives have a fitted effect of over 65% in size
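Smad-responsive CAGA-GFP expression was quantified in HEPG2 cells exposed to compounds and 500 pg/mL final TGF-beta for 18 h at 37 degrees C; unstimulated wells defined full inhibition.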
TDP1 cell CPT: DT40-hTDP1 cell growth loss with CPT; chicken DT40 Tdp1-/-;hTDP1 cells + 20 nM CPT, ATP luminescence, 48 h; Potency, µM (series often up to 46.2 µM), for inactives: at the highest dose activity change, negative = growth inhibition, hits mostly inhibitors; 420,000 tested, 12% active; AID 686979; note: potency is the fitted concentration of half-maximal effect; % is set by controls: 0 for no effect and ±100 for the full control effect; nearly all actives have a fitted effect of over 55% in size
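Chicken DT40 Tdp1-/- cells stably complemented with human TDP1 were seeded at 400 cells/well in medium containing 20 nM camptothecin, exposed to pin-transferred compounds, and grown at 37 °C for at least 48 hr. Viability was read as ATP luminescence.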
TDP1 cell noCPT: qHTS for Inhibitors of human tyrosyl-DNA phosphodiesterase 1 (TDP1): qHTS in cells in absence of CPT. DT40 Tdp1-/- hTDP1 cells, no CPT, ATP luminescence, 48 h. Potency, µM (doses to about 46.2 µM), for inactives: top-dose activity change, negative = growth inhibition, hits mostly inhibitors. 420,000 tested, 15% active. AID 686978, 2013; note: potency is the fitted concentration of half-maximal effect; % is set by controls: 0 for no effect and ±100 for the full control effect; nearly all actives have a fitted effect of over 55% in size
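Readout: luminescence from CellTiter-Glo after 30 min in the dark at RT. Cells: DT40 Tdp1-/- with stable hTDP1, 400/well. Exposure: compounds alone, ≥48 hr, 37 °C.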
Active calls of the source: *; ? = inconclusive; · = not tested or not shown; [ ] = remark or other dose. Unless noted, calls come from the whole dose curve; as a rule, active = well fitted curve in the direction sought with a large enough effect; inconclusive = small, poorly fitted or top-dose-only effect, or another doubt; inactive = no such curve, though single readings can be large; an effect the other way counts as inactive or inconclusive.

SMILES	TDP1 inh	HepG2 tox	IL1B secr inh	TGFb SMAD3 inh	TDP1 cell CPT	TDP1 cell noCPT
COC(=O)c1c(SCC(=O)Nc2ccccc2OC)[nH]c2ccccc2c1=O	0%	-20%	·	?	23µM*	?
CN(Cc1ccccc1)C(=O)CN1C(=O)NC2(CCCCCCC2)C1=O	0%[56.1 µM]	-10%	0	?	-15%	?
CC(C)c1ccc(NC(=O)c2cn(C3CCCCC3)c(=O)c3c2c2ccccc2n3C)cc1	0%	-4%	·	-8%	1%	-24%
COc1ccc(C(=O)CC(=O)C(=O)Nc2cccc([N+](=O)[O-])c2C)cc1	·	-10%	-5	0%	21µM*	16µM*
Cc1cccc(-c2ccc3c(c2)C2CC3CCN2)c1 (stereo not drawn)	·	-4%	0	23%	21µM*	15µM*
O=C(NC12CC3CC(CC(C3)C1)C2)c1ccc(-c2ccc(Cl)cc2)o1	3%	3%	-27	-2%	23µM*	18µM*
Cc1ccc(NCC(=O)Nc2cccc(S(=O)(=O)N(C)C)c2)cc1S(=O)(=O)N1CCCCCC1	2%	-29%	?	?	8.2µM*	7.3µM*
CCC(C)c1ccccc1NC(=O)COC(=O)c1ccc2[nH]c3c(c2c1)CCCC3 (stereo not drawn)	7%	-25%	-11	?	16µM*	18µM*
COc1ccc(-c2ccc(C(=O)NCC(C)C)c3occc23)c(C)c1	·	-33%	?	-2%	?	?
O=S(=O)(c1ccc(Br)cc1)c1nc(-c2ccco2)oc1NCCCn1ccnc1	9%	-12%	-21	3%	?	-23%
CC(=O)NCCNc1ncncc1-c1ccccc1C	·	·	·	·	-14%	1%
OC1OC[C@H](O)[C@H](O)[C@H]1O (stereo partly drawn)	9%	·	·	·	·	·
O=C(O)c1ccccc1C(=O)c1ccc(Sc2ccc(Cl)cc2)c([N+](=O)[O-])c1	9%	-31%	33	?	-12%	-22%
CCCCCC(=O)N1C[C@@H](O)[C@H](n2cc(-c3ccc(F)cc3)nn2)C[C@@H]1c1ccc(Cl)cc1	·	-69%	-56*	?	16µM*	15µM*
C=C(C)C(=O)OCCCCCCOc1ccc(C(=O)O)cc1	25µM*	-6%	18	0%	4%	-15%
CCCCN1CC(COCc2ccccc2)Oc2cccc(NCc3ccc(OC)cc3)c2S1(=O)=O (stereo not drawn)	·	-3%	34	-17%	?	?
Cc1ccc(S(=O)(=O)N2CCN(c3nc(-c4cncs4)nc4ccccc34)CC2)cc1	1%	·	·	·	10µM*	7.1µM*
CCOc1ccccc1NC(=O)c1csc(C)c1C	-1%[56.1 µM]	-5%	4	3%	-21%	-14%
S=C(NCc1ccc(Cl)cc1)Nc1ccncc1	3%	-24%	-17	-9%	8.2µM*	?
CCOC(=O)c1scc(-c2ccc(C)cc2)c1S(=O)(=O)Nc1ccc(F)c(F)c1	5%	-1%	·	-8%	-13%	?
Cn1cc(S(=O)(=O)c2ccccc2)c(=O)c2cc(F)c(N3CCCC3)cc21	2%	28%	·	1%	-17%	-21%
NC(=O)[C@@H]1CC2(CC(c3cccc(NC(=O)COc4ccc(Cl)cc4)c3)=NO2)CN1C(=O)c1ccccc1 (stereo partly drawn)	2%	-15%	-65*	?	?	?
Cc1ccc(CC(=O)Nc2ccccc2-c2ccccc2)cc1C	-5%	9%	7	?	?	?
COc1cc(OC)c2ccc(=O)oc2c1C(CCN1CCCC1)c1ccc(N(C)C)cc1 (stereo not drawn)	17%	-2%	-2	-11%	9.2µM*	?
COc1ccc(CCN2CCCC(CN(C)Cc3cccc(OC)c3)C2)cc1 (stereo not drawn)	·	-34%	-15	2%	?	?
SMILES	TDP1 inh	HepG2 tox	IL1B secr inh	TGFb SMAD3 inh	TDP1 cell CPT	TDP1 cell noCPT
CCN(Cc1ccccc1)C(=O)COC(=O)c1c(C)nsc1NC	0%	-26%	30	-24%	15µM*	21µM*
CC(C)[C@@H](CC(=O)N[C@@H]1CCCC[C@H]1C(=O)N[C@H](CC(=O)N[C@@H](CCC(=O)O)CC(=O)O)Cc1c[nH]c2ccccc12)NC(=O)C[C@H](CO)NC(=O)[C@@H]1CNCC[C@H]1N	5%	·	·	·	·	·
CN(C(=O)CSc1nc2ccc(NC(=O)c3ccccc3)cc2s1)c1ccccc1	5%	4%	·	-3%	?	?
Cc1ccc(C(=O)N2CCN(c3ccc(NC(=O)c4cccnc4)cc3)CC2)cc1	10%	-10%	-21	4%	-12%	-3%
COCC(C)n1c(SCc2nc(N)nc(Nc3ccccc3C)n2)nc2ccccc2c1=O (stereo not drawn)	3%	-5%	?	29%	16µM*	?
O=C(Nc1nnc2n1CCS2)c1ccc(Br)o1	1%	-4%	0	-3%	-8%	-1%
CCCCOC(=O)c1c(N)n(-c2ccc(OC)cc2OC)c2nc3ccccc3nc12	·	-8%	·	3%	12µM*	16µM*
CS(=O)(=O)c1ccc(Nc2nc(C(N)Cc3ccccc3)cs2)cc1 (stereo not drawn)	·	-14%	0	-4%	?	21µM*
COc1ccc2[nH]c(=O)c(CNc3ccccc3OC)cc2c1	·	-20%	-12	-28%	6.5µM*	13µM*
O=C(CSc1nc(C2CC2)nc2ccccc12)Nc1ccccc1Cl	·	-8%	-4	-11%	-23%	-25%
Cc1oc(-c2ccc(-c3ccccc3)cc2)nc1CN(CCO)C(C)C	·	-23%	-82*	-15%	15%	?
CC(C)c1cccc(-c2csc(C(C)(O)c3ccncc3)n2)c1 (stereo not drawn)	·	-29%	10	?	12µM*	13µM*
CC(CNC(=O)c1csc2c1CCCCC2)c1ccccc1 (stereo not drawn)	1%	-50%	·	?	21µM*	16µM*
CCn1c(SCC(=O)Nc2nc3ccc(C)cc3s2)nc2c(c1=O)SC(C)C2 (stereo not drawn)	-2%	8%	-83*	?	16µM*	10µM*
COc1ccccc1CNc1ccc(-c2nc(-c3cccnc3)no2)cc1[N+](=O)[O-]	6%	0%	·	?	?	?
CCc1ccc(OCCNC(=O)c2cc(SC)ccc2Cl)cc1	-2%	-1%	-10	-1%	?	?
C=C(C)C(=O)Nc1cccc(C2=NOC3(C2)C[C@@H](C(N)=O)N(C(=O)CCCCC)C3)c1 (stereo partly drawn)	40µM*	8%	-7	-7%	-1%	-7%
